# Measurements: ChEMBL document CHEMBL3988442, “University of Dundee, Small-Polar-MMV Screening Library” (2021)
# For part of these data: Potency and affinity values are given separately.
# Key:
# Design in all cases: scale not given: direction of the effect not stated beside the values
# [1] = target: Protein translocase subunit SecA (Escherichia coli (strain K12)) (UniProt P10408); assay: Assay to Identify E. coli SecA ATPase Inhibitors; assay type: functional; details: 30 µM
# [2] = target: T1, Ubiquitin-activating enzyme e1, putative (Leishmania donovani (strain BPK282A1)) (UniProt E9BSI1); assay: Leishmania donovani Ubiquitin Activating Enzyme (LdE1); assay type: functional; details: 30 µM
# T1 sequence (whole entry): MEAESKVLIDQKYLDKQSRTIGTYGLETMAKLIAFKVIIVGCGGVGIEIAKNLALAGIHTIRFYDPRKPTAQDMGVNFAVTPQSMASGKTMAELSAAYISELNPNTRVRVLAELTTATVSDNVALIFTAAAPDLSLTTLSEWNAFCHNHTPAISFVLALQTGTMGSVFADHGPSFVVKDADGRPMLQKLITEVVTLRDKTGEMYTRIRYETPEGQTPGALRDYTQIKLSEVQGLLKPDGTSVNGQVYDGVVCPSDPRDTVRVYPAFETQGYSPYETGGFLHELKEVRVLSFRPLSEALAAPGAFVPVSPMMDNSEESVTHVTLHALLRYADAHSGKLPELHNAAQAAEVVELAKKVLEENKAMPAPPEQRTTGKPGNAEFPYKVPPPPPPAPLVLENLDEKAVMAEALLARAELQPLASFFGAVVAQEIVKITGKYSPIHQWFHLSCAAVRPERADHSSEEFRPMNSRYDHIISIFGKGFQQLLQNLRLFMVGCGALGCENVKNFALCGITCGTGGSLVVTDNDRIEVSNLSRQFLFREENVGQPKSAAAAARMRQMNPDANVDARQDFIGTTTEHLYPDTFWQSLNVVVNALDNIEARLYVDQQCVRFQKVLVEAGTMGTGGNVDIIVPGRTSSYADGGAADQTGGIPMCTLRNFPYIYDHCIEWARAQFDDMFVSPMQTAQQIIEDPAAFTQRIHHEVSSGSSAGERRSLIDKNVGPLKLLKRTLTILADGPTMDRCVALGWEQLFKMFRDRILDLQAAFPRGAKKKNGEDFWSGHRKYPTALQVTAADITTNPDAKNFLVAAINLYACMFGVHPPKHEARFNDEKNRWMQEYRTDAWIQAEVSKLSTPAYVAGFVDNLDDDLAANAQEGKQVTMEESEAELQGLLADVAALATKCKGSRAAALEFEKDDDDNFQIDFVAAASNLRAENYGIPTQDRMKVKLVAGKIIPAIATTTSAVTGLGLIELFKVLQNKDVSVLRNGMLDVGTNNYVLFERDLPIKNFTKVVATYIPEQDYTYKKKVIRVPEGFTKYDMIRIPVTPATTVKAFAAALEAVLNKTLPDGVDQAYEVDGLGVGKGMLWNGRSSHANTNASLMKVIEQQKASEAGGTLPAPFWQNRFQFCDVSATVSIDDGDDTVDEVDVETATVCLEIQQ
# [3] = target: T2, Aspartate--tRNA(Asp/Asn) ligase (Mycobacterium tuberculosis (strain ATCC 25618 / H37Rv)) (UniProt P9WFW3); assay: Assay for Asp RNA synthetase-1 from Mycobacterium tuberculosis; assay type: functional; details: 30 µM; note: in the data most compounds retested in dose-response had high values
# T2 sequence (whole entry): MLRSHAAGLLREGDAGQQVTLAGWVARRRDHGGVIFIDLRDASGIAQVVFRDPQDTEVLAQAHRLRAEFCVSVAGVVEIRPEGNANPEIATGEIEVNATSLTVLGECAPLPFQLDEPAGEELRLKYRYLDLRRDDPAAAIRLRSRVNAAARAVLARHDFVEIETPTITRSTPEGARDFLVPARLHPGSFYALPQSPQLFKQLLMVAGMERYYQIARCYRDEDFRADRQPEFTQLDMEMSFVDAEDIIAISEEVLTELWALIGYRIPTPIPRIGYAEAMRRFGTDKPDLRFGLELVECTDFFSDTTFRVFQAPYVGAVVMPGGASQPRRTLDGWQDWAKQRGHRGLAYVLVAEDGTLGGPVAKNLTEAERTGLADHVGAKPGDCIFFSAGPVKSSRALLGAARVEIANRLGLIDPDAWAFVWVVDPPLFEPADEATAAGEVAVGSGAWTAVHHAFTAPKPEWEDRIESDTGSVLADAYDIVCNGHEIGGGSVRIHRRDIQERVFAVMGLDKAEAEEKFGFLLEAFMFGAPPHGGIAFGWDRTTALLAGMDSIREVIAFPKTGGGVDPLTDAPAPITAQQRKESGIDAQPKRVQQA
# [4] = target: AMP-activated protein kinase, AMPK (Homo sapiens) (UniProt P54646+O43741+P54619+Q9UGJ0+Q9Y478+Q13131+Q9UGI9); assay: AMP-dependent Kinase enzyme assay. An in vitro enzyme assay that detects ADP turnover that is directly proportional to AMPK activity. This uses naive AMPK that is activated during the assay with MK-8722; assay type: functional; details: 30 µM
# [5] = target: Sialic acid-binding Ig-like lectin 9 (Homo sapiens) (UniProt Q9Y336); assay: Hs-Siglec9 ALPHAscreen SOP 20170721; details: 10 µM
# Trypanosoma cruzi = assay: Trypanosoma cruzi phosphomannomutase and mannose-1-phosphate guanylyltransferase assay; assay type: functional; details: 10 µM
# [6] = target: T3, Arginase-2, mitochondrial (Homo sapiens) (UniProt P78540); assay: in vitro enzyme assay to detect the production of urea directly proportional to the activity of Arginase II; assay type: functional; details: 33.3 µM; note: in the data most compounds retested in dose-response had high values
# T3 sequence (whole entry): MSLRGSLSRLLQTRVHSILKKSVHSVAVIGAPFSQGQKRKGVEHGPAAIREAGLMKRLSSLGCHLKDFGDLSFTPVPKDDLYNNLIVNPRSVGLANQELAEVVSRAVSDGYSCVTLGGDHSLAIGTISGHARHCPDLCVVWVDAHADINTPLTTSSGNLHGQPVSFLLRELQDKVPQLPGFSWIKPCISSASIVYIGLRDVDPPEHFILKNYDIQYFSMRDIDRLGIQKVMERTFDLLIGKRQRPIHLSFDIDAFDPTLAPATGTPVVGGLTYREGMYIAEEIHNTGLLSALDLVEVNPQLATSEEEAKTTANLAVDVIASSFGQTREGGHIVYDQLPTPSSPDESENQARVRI
# [7] = target: T4, Proteasome subunit beta (Trypanosoma cruzi) (UniProt O96673); assay: Trypanosoma cruzi proteasome chymotrypsin-like activity (TcProtChymo) assay.; note: in the data most compounds retested in dose-response had high values; assay type: functional; details: 9.37 µM
# T4 sequence (whole entry): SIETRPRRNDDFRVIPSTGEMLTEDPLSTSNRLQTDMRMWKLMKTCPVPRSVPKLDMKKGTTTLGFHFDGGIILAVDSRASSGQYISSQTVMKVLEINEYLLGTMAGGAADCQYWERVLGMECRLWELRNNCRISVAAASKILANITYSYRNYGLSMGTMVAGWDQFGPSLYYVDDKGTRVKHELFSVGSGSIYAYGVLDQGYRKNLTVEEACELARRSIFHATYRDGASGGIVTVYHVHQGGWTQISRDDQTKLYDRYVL
# Homo sapiens = species on record: Homo sapiens; assay: To identify inhibition of the IFN signalling (Jak-Stat) pathway via expression of an eGFP reporter gene under the control of an IFN-stimulated response element (ISRE) containing MxA promoter.; assay type: functional; details: 30 µM
# [8] = target: Shiga toxin 2 (Escherichia coli O157:H7) (UniProt P09385+P09386); assay: E. coli 0.157:H7 Shiga Toxin SOP - stx2 screening assay; assay type: functional; details: 30 µM
# [9] = target: T5, Tyrosyl-tRNA synthetase, putative (Trypanosoma cruzi (strain CL Brener)) (UniProt Q4DSP6); assay: Trypanosoma cruzi tyrosyl tRNA synthetase (TcYRS) _High Tyrosine SOP; assay type: functional; details: 30 µM; note: in the data most compounds retested in dose-response had high values
# T5 sequence (whole entry): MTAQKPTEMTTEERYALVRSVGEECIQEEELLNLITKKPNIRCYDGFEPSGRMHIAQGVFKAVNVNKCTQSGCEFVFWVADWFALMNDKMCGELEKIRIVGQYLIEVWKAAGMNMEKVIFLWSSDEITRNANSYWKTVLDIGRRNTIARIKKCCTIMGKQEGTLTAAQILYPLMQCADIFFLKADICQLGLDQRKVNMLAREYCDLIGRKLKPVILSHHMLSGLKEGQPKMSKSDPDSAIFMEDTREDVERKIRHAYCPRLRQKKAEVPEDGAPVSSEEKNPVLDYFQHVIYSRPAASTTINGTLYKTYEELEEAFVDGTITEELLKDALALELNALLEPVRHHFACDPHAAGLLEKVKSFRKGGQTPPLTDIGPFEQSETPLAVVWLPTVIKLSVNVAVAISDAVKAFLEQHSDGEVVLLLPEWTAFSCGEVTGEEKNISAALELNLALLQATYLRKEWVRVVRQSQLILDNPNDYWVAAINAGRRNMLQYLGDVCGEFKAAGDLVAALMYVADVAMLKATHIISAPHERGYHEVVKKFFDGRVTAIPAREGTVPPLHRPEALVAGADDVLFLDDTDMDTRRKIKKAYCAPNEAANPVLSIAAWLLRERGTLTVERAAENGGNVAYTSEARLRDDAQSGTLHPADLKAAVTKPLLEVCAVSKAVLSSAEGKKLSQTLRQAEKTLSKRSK
# [10] = target: T5, Tyrosyl-tRNA synthetase, putative (Trypanosoma cruzi (strain CL Brener)); assay: Trypanosoma cruzi tyrosyl tRNA synthetase (TcYRS) SOP; assay type: functional; details: 30 µM
# [11] = target: Chromo domain-containing protein 1 (Saccharomyces cerevisiae (strain ATCC 204508 / S288c) (Baker's yeast)) (UniProt P32657); assay: ScCHD-1 Enzyme Inhibition Assay; assay type: functional; details: 30 µM; note: in the data most compounds retested in dose-response had high values
# Chain of Chromo domain-containing protein 1 (Saccharomyces cerevisiae (strain ATCC 204508 / S288c) (Baker's yeast)) (P32657 whole entry, the tested form may be a part): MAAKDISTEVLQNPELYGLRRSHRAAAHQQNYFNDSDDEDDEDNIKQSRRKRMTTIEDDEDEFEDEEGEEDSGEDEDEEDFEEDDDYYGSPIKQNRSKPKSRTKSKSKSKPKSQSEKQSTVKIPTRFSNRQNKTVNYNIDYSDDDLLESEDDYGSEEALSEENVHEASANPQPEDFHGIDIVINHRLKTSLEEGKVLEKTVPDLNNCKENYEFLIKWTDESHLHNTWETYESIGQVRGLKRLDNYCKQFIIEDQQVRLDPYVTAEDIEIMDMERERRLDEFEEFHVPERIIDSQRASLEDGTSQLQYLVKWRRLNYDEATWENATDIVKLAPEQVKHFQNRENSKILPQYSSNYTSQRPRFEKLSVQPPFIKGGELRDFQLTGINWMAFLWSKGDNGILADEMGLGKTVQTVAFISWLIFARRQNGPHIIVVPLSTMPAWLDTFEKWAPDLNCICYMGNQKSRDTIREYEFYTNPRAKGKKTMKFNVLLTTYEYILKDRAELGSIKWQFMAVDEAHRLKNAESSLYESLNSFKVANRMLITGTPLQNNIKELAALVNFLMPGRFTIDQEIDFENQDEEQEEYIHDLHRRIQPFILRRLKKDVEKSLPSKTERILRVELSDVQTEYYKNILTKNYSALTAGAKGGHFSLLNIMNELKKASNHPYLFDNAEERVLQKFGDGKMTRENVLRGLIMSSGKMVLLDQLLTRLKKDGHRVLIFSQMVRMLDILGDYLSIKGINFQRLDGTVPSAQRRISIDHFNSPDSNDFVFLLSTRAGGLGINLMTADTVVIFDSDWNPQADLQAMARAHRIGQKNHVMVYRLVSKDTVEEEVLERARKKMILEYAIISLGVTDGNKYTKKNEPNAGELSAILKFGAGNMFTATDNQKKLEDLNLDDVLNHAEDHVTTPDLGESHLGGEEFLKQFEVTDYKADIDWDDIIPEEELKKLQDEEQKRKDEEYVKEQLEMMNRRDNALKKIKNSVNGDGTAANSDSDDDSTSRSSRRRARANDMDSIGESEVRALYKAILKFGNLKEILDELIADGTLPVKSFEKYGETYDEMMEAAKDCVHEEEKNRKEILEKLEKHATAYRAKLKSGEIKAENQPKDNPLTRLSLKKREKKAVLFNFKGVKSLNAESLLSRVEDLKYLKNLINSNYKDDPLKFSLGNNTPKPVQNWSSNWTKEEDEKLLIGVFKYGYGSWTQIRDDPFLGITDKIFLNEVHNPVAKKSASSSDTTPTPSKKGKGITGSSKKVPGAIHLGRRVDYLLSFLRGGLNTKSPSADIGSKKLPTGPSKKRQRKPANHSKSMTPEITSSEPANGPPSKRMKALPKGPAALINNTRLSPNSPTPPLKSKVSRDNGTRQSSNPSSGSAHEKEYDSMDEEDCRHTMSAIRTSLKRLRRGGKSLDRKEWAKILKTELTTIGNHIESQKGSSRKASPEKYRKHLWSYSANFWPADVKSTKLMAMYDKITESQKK
# Chain of Protein translocase subunit SecA (Escherichia coli (strain K12)) (P10408 whole entry): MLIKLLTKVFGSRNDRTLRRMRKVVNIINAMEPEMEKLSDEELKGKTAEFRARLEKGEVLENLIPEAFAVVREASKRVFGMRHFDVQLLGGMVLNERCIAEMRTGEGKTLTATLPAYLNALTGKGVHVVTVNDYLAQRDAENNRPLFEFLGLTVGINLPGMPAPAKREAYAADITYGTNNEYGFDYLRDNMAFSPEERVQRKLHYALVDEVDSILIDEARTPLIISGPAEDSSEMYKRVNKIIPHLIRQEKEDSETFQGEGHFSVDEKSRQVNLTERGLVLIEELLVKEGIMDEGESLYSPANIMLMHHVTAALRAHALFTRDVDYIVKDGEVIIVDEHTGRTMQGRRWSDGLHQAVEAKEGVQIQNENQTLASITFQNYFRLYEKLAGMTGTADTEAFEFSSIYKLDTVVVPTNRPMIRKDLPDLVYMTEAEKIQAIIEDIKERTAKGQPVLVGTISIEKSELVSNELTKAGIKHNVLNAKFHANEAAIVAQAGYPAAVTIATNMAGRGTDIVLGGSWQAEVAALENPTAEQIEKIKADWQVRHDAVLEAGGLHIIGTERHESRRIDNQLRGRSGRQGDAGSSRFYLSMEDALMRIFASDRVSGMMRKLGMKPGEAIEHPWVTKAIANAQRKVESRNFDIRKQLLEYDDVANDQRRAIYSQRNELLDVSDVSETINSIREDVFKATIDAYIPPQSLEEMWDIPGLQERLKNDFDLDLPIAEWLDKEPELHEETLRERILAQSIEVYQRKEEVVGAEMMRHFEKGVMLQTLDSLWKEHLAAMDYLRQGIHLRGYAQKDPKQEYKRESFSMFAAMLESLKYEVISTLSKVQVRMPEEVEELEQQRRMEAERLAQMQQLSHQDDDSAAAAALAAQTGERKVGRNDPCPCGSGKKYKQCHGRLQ
# Chain of Sialic acid-binding Ig-like lectin 9 (Homo sapiens) (Q9Y336 whole entry): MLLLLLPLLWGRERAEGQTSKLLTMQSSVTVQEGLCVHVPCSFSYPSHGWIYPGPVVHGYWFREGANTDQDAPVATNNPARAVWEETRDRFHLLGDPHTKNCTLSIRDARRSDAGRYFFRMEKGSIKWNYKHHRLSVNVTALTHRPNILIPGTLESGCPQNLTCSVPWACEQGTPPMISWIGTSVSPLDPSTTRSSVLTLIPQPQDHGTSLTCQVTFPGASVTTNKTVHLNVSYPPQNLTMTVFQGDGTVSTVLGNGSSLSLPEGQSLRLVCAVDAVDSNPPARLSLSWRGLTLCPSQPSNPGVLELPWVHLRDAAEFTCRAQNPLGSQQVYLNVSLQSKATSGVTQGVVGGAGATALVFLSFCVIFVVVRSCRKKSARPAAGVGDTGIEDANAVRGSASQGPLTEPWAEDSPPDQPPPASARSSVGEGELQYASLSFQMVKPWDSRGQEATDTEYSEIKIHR
smiles,measurement,setting,value
c1cncc(CN2CC[C@H]3O[C@@H](COCC4CC4)CC[C@H]32)c1,Percent Effect,[1],-2.96%
same,Percent Effect,[2],-2.67%
same,Percent Effect,[3],-5.28%
same,Percent Effect,[4],10.2%
same,Percent Effect,[5],2.62%
same,Percent Effect,Trypanosoma cruzi,-0.591%
same,Percent Effect,[6],7.23%
same,Percent Effect,[7],-2.38%
same,Percent Effect,Homo sapiens,8.64%
same,Percent Effect,[8],-10.9%
same,Percent Effect,[9],4.25%
same,Percent Effect,[10],6.41%
same,Percent Effect,[11],3.34%
CN1CCC2(CC1)CNC(=O)c1ccccc1O2,Percent Effect,[1],-3.91%
same,Percent Effect,[2],6.76%
same,Percent Effect,[3],-2.4%
same,Percent Effect,[4],13.4%
same,Percent Effect,[5],4.99%
same,Percent Effect,Trypanosoma cruzi,-5.34%
same,Percent Effect,[6],0.232%
same,Percent Effect,[7],10.3%
same,Percent Effect,Homo sapiens,1.44%
same,Percent Effect,[8],12.6%
same,Percent Effect,[9],6.45%
same,Percent Effect,[10],6.49%
same,Percent Effect,[11],-6.62%
CN1CCCC(Cc2cncc(Br)c2)CC1 (configuration not stated),Percent Effect,[1],-3.64%
same,Percent Effect,[2],1.35%
same,Percent Effect,[3],-6.03%
same,Percent Effect,[4],13.7%
same,Percent Effect,[5],-1.84%
same,Percent Effect,Trypanosoma cruzi,5.73%
same,Percent Effect,[6],0.232%
same,Percent Effect,[7],9.05%
same,Percent Effect,Homo sapiens,-10.1%
same,Percent Effect,[8],-7.14%
same,Percent Effect,[9],20.4%
same,Percent Effect,[10],22.1%
same,Percent Effect,[11],-20.8%
Cc1cccc(CN2CC[C@@H]3[C@@H]2CCN3C(=O)c2cnoc2C)n1,Percent Effect,[1],-3.21%
same,Percent Effect,[2],10.8%
same,Percent Effect,[3],-2.46%
same,Percent Effect,[4],-5.71%
same,Percent Effect,[5],-1.95%
same,Percent Effect,Trypanosoma cruzi,5.27%
same,Percent Effect,[6],34.2%
same,Percent Effect,[7],10.7%
same,Percent Effect,Homo sapiens,7.71%
same,Percent Effect,[8],5.3%
same,Percent Effect,[9],3.96%
same,Percent Effect,[10],15.8%
same,Percent Effect,[11],-1.59%
c1csc(CN2CC[C@H]3C[C@H](c4ccncn4)O[C@@H]3C2)c1,Percent Effect,[1],2.89%
same,Percent Effect,[2],13%
same,Percent Effect,[3],2.7%
same,Percent Effect,[4],9.99%
same,Percent Effect,[5],-6.78%
same,Percent Effect,Trypanosoma cruzi,-7.99%
same,Percent Effect,[6],5.81%
same,Percent Effect,[7],19.7%
same,Percent Effect,Homo sapiens,13.8%
same,Percent Effect,[8],-7.55%
same,Percent Effect,[9],2.12%
same,Percent Effect,[10],6.41%
same,Percent Effect,[11],-8.13%
Cc1ccc(N2CCO[C@H]3CN(Cc4cnn(C)c4)C[C@H]32)nn1,Percent Effect,[1],-2.13%
same,Percent Effect,[2],-2.7%
same,Percent Effect,[3],-2.15%
same,Percent Effect,[4],0.154%
same,Percent Effect,[5],-4.13%
same,Percent Effect,Trypanosoma cruzi,-6.55%
same,Percent Effect,[6],4.78%
same,Percent Effect,[7],18.4%
same,Percent Effect,Homo sapiens,0.179%
same,Percent Effect,[8],-2.36%
same,Percent Effect,[9],6.49%
same,Percent Effect,[10],10.3%
same,Percent Effect,[11],2.29%
Cc1oc(-c2ccco2)nc1CC(=O)N1CCN(CC(C)(C)O)CC1,Percent Effect,[1],-3.06%
same,Percent Effect,[2],5.2%
same,Percent Effect,[3],0.144%
same,Percent Effect,[4],-3.3%
same,Percent Effect,[5],5.79%
same,Percent Effect,Trypanosoma cruzi,-0.294%
same,Percent Effect,[6],5.68%
same,Percent Effect,[7],8%
same,Percent Effect,Homo sapiens,22.9%
same,Percent Effect,[8],30.6%
same,Percent Effect,[9],2.86%
same,Percent Effect,[10],9.41%
same,Percent Effect,[11],-21.6%
CCNC(=O)NC(=O)CNC1(c2noc(C)n2)CCCCC1,Percent Effect,[1],-8.65%
same,Percent Effect,[2],15.8%
same,Percent Effect,[3],0.329%
same,Percent Effect,[4],-3.69%
same,Percent Effect,[5],-6.42%
same,Percent Effect,Trypanosoma cruzi,6.91%
same,Percent Effect,[6],-5.92%
same,Percent Effect,[7],8.34%
same,Percent Effect,Homo sapiens,6.39%
same,Percent Effect,[8],4.43%
same,Percent Effect,[9],3.19%
same,Percent Effect,[10],-7.79%
same,Percent Effect,[11],-19.2%
COc1cc(OC)c(C2SCC(=O)Nc3n[nH]cc32)cc1OC (configuration not stated),Percent Effect,[1],-4.64%
same,Percent Effect,[2],5.26%
same,Percent Effect,[3],10.6%
same,Percent Effect,[4],15.2%
same,Percent Effect,[5],0.428%
same,Percent Effect,Trypanosoma cruzi,-0.682%
same,Percent Effect,[6],-7.1%
same,Percent Effect,[7],9.11%
same,Percent Effect,Homo sapiens,20.6%
same,Percent Effect,[8],10.6%
same,Percent Effect,[9],2.13%
same,Percent Effect,[10],2.6%
same,Percent Effect,[11],-1.49%
